Reference: PubChem BioAssay (NCATS)
Records with an inconclusive call do not appear. A call without a number means that no potency is given here. Activity calls are given as the source filed them. Calls follow the shape of the dose curve; as a rule, active = well fitted inhibition curve with a large enough effect; inconclusive = small, poorly fitted or top-dose-only effect; inactive = flat fitted curve, though single readings scatter.
Potency is read from the fitted curve at half-maximal effect.

These compounds were tested on PC49 (assay: qHTS profiling for inhibitors of Plasmodium falciparum proliferation (AID 504749; also: nearly all actives have a fitted effect of over 60% in size)). Details: P. falciparum in erythrocytes, SYBR Green DNA, 72 h; series mostly up to 28.7 µM.
Method in brief: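 Readout was DNA-dye fluorescence from lysed cultures, ex 485/em 535 nm. Parasitized red cells had grown 72 h with compound; data scaled between 0.29 uM artemisinin and DMSO wells and corrected using vehicle-only plates.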
For `COc1ccc2[nH]cc(CCNC(C)=O)c2c1`, the Potency was “inactive”.
In the case of `Clc1ccc2nsnc2c1NC1=NCCN1`, the Potency is reported as “inactive”.
`NC(=O)OCC(COC(N)=O)c1ccccc1` was tested, and the Potency was “inactive”.
With `Cc1cnc(C(=O)NCCc2ccc(S(=O)(=O)NC(=O)NC3CCCCC3)cc2)cn1` the Potency was “inactive”.
For `CC(C)(Oc1ccc(C2CC2(Cl)Cl)cc1)C(=O)O` (centres undefined), the Potency was “inactive”.
`CN(C)c1nc(N(C)C)nc(N(C)C)n1` was tested, and the Potency was “inactive”.
With `CC(=O)OCC(CCn1cnc2cnc(N)nc21)COC(C)=O` the Potency was “inactive”.
For `N[C@@H](Cc1c[nH]c2ccc(O)cc12)C(=O)O`, the Potency was “inactive”.
`O=c1c(O)c(-c2ccc(O)c(O)c2)oc2cc(O)cc(O)c12` was tested, and the Potency was “inactive”.
`CC[N+](CC)(CC)CCOc1cccc(OCC[N+](CC)(CC)CC)c1OCC[N+](CC)(CC)CC` was tested, and the Potency was “inactive”.
With `NCCCCCC(=O)O` the Potency was “inactive”.
With `O=C1N(c2ccccc2)c2ccccc2C1(Cc1ccncc1)Cc1ccncc1` the Potency was “inactive”.
`Cc1cc(C(C)(C)C)c(O)c(C)c1CC1=NCCN1` was tested, and the Potency was “inactive”.
With `Nc1nc2c(ncn2COC(CO)CO)c(=O)[nH]1` the Potency was “inactive”.
In the case of `CN(C)C(=N)N=C(N)N`, the Potency is reported as “inactive”.
For `NC(=O)NO`, the Potency was “inactive”.
With `NC12CC3CC(CC(C3)C1)C2` the Potency was “inactive”.
With `CC(C)(C)C(=O)Oc1ccc(S(=O)(=O)Nc2ccccc2C(=O)NCC(=O)O)cc1` the Potency was “inactive”.
With `Cc1ccc(-c2cc(C(F)(F)F)nn2-c2ccc(S(N)(=O)=O)cc2)cc1` the Potency was “inactive”.
`NCCS(=O)(=O)O` was tested, and the Potency was “inactive”.
`CCCNCC(O)COc1ccccc1C(=O)CCc1ccccc1` (centres undefined) was tested, and the Potency was 0.316 µM (active).
In the case of `O=C(c1ccc(F)cc1)C1CCN(CCn2c(=O)[nH]c3ccccc3c2=O)CC1`, the Potency is reported as “inactive”.
In the case of `Cn1cnc2c1c(=O)[nH]c(=O)n2C`, the Potency is reported as “inactive”.
With `C[C@](N)(Cc1ccc(O)c(O)c1)C(=O)O` the Potency was “inactive”.
